# JMJD2A Tudor: JMJD2A Tudor domain (human) inhibition; AID 504339; O75164; AlphaScreen JMJD2A-Tudor / H3K4me3 peptide binding; 390,000 compounds, 4.4% hits; Potency, µM (doses to about 114 µM), for inactives: at the highest dose activity change, negative = inhibition, hits mostly inhibitors; also: % is scaled to controls: 0 for no effect and ±100 for the full control effect; nearly all actives have a fitted effect of over 50% in size
# BAZ2B block: BAZ2B (human) inhibition; AlphaScreen BAZ2B-H3K14Ac peptide displacement; Potency, µM (doses to about 114 µM), inactives show top-dose activity change, negative = inhibition, actives largely listed as inhibitors; 360,000 compounds, 4.4% hits; AID 504333; also: % is scaled to controls: 0 for no effect and ±100 for the full control effect; nearly all actives have a fitted effect of over 60% in size
#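 AlphaScreen displacement: compounds (up to 110uM) incubated 30 min at room temperature with a preformed 50 nM BAZ2B/50 nM biotinylated H3K14Ac peptide complex in PBS pH 7.4 with Tween-20. Donor and acceptor beads at 10 ug/mL final added, 20 min light-protected before reading.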
# G9a block: blocks human histone lysine methyltransferase G9a; Q96KQ7; G9a H3K9 monomethylation, AlphaScreen, 2 h; Potency, µM (highest dose often 102 µM), without a hit: at the top dose activity, negative = inhibition, hits mostly inhibitors; 350,000 compounds, 8.8% hits; also: % is scaled to controls: 0 for no effect and ±100 for the full control effect; nearly all actives have a fitted effect of over 75% in size
# Target sequence (Q96KQ7 913-1193 limits assumed): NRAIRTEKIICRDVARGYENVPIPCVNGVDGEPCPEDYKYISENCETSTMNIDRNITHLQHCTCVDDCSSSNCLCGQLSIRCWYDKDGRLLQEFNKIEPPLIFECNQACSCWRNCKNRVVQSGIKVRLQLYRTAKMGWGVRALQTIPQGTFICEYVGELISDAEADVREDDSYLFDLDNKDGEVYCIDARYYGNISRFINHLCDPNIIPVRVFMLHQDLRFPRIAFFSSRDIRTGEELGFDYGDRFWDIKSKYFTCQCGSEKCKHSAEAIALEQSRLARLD
#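 Step 1: enzyme (final 20 nM) with compound, 15 min RT. Step 2: substrate peptide 500 nM and SAM 20 uM, 2 h RT. Step 3: anti-H3K9me1 antibody and AlphaScreen beads, 10 min, then plate read.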
# GLS inhibitor: inhibitors of human glutaminase (GLS) | O94925 | AID 624170 | 410,000 compounds, 0.21% hits | GLS enzymatic activity, qHTS titration | Potency, µM (top dose mostly 45.5 µM), without a hit: top-dose activity change, negative = inhibition, most hits filed as inhibitors; also: % is scaled to controls: 0 for no effect and ±100 for the full control effect
#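 Human kidney-isoform GLS in 45 mM KH2PO4 pH 8.2, 0.02% Tween-20, with compound, started with 1mM L-Glutamine (added stock). Glutamate oxidase/HRP/Amplex red coupled fluorescence read at start and after 30 min at RT.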
# HP1b chromo inh: inhibitors of HP1-beta chromodomain binding to methylated histone tails; Potency, µM (highest dose often 114 µM), inactives show at the top dose activity change, negative = inhibition, actives largely listed as inhibitors; P83916; AlphaScreen HP1-beta / biotin-H3K9me3 peptide binding; 390,000 compounds, 0.56% hits; AID 540317; also: nearly all actives have a fitted effect of over 70% in size
# Target sequence (P83916 whole entry, looked up): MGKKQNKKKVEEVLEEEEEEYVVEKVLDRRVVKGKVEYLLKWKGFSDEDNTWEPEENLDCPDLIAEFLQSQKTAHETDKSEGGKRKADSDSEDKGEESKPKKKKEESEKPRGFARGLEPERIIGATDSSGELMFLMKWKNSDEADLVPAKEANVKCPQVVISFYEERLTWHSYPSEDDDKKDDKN
#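 HP1-beta protein (50 nM final) preincubated 30 min at room temperature with biotinylated H3(1-18)K9me3 peptide (50 nM) in PBS pH 7.4, 0.01% Tween-20, then compound added for 30 min. AlphaScreen streptavidin donor/nickel chelate acceptor beads (10 ug/mL final), 30 min dark, luminescence read.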
# Numbers without * were called inactive; ? = inconclusive; / = not tested or not shown; ! = not confirmed by another sample; [ ] = another dose, or the depositor's remark. Most compounds without a hit are left out; they make up all but 10% or so of the library. Calls follow the shape of the dose curve; as a rule, active = well fitted curve in the direction sought with a large enough effect; inconclusive = small, poorly fitted or top-dose-only effect, or another doubt; inactive = no such curve, though single readings can be large; an effect the other way counts as inactive or inconclusive. Potency is read from the fitted curve at half-maximal effect.
SMILES,JMJD2A Tudor,BAZ2B block,G9a block,GLS inhibitor,HP1b chromo inh
NC(=O)CCC1NC(=O)C(Cc2ccccc2)NC(=O)C(Cc2ccc(O)cc2)NC(=O)CCSSCC(C(=O)N2CCCC2C(=O)NC(CCCN=C(N)N)C(=O)NCC(N)=O)NC(=O)C(CC(N)=O)NC1=O (stereo unspecified),/,/,-3%[12.7 µM],23%,/
COCCN(C(=O)COC(=O)c1ccccc1NCc1ccco1)c1c(N)n(Cc2ccccc2)c(=O)[nH]c1=O,-16%,-30%,79µM*,-4%,22%
C=CCn1c(SCC(=O)c2cccs2)nnc1-c1cccc(OC)c1,89µM*,0%,?,26%,26%
c1cncc(N=c2scc(-c3cccc4ccccc34)n2CCCn2ccnc2)c1,35µM*,10µM*,?,13%,?
CCOC(=O)N1CCc2c(sc3c2c(=O)n(-c2ccccc2)c(=O)n3CC(=O)Nc2ccc(OC)cc2OC)C1,-8%,0%,-20%[59 µM],-8%,26%
O=c1cc(CN2CCOCC2)c2ccc(O)c(O)c2o1,?,-9%,7.9µM*,16%,42%
CC(=O)c1ccc(N=c2scc(C)n2C(C)C)cc1,?,?,45µM*,-15%,-17%
O=C(c1ccccc1)c1ccc2n1CC[C@H]2C(=O)O,/,/,16%[21.5 µM],-3%[20 µM],/
O=C(Nc1ccc(C(=O)N2CCOCC2)cc1)c1ccccc1,-1%,/,/,0%,62%
COc1ccccc1CNC(=O)CSc1nc(=O)[nH]c2c1CCCC2,-10%,-2%,5%[59 µM],-6%,8%
COc1ccc(-n2nc(C(=O)NCC(=O)N3CCN(c4ccccc4)CC3)c3ccccc3c2=O)cc1OC,-13%,2%,45µM*,-2%,65%
O=C(Cn1c(=O)n(-c2cccc(C(F)(F)F)c2)c(=O)c2sccc21)NCC1CCCO1 (stereo unspecified),40µM*,-1%,8%,1%,9%
Cc1cc(OC(C)C(=O)N(Cc2ccco2)Cc2ccco2)cc(C)c1Cl (stereo unspecified),-19%,12%,-1%[59 µM],-9%,23%
O=C(Nc1ccc(Cl)cc1Cl)N1CCN(c2ncccn2)CC1,10%,1%,14%,2%,38%
O=C(C1CCN(S(=O)(=O)c2ccccc2)CC1)N1CCN(Cc2ccc3c(c2)OCO3)CC1,-18%,-1%,88%,6%,-2%
Cc1ccc(C)c(NC(=O)c2nnn(Cc3ccc(F)cc3Cl)c2N)c1,-10%,3%,-10%[59 µM],-12%,40%
CCc1ccc(C2C(C#N)=C(N)Oc3cc(N)ccc32)cc1 (stereo unspecified),-19%,?,?,-2%,44%
Oc1ccc(Br)cc1/C=N/N1CCCCC1,-27%,-5%,11µM*,16%,-6%
O=C(O)c1ccccc1OC1=NS(=O)(=O)c2ccccc21,79µM*,/,/,/,/
CCN1CCN(C(=S)c2ccc([N+](=O)[O-])cc2)CC1,?,4%,10µM*,2%,-34%
OCCCN1CNC(=S)NC1,/,/,/,2%,/
CCOC(=O)c1cc2ccc(OC)cc2oc1=O,1%,2%,33%[0.501 µM],4%,12%
Cc1cccc(-n2c(SCc3ccc([N+](=O)[O-])cc3)nnc2-c2c[nH]c3ccccc23)c1,?,-27%,45µM*,-6%,-20%
COc1ccc(-c2cnc(SCC(=O)Nc3cc(C)on3)n2Cc2ccco2)cc1,50µM*,45µM*,?,26%,?
O=C(O)CCCN1C(=O)C(=O)/C(=C(/O)c2ccc(Cl)cc2)C1c1ccccc1 (stereo unspecified),?,-3%,?,6%,30%
SMILES,JMJD2A Tudor,BAZ2B block,G9a block,GLS inhibitor,HP1b chromo inh
COc1ccc(/C=N/NC(=O)c2cnccn2)c(OC)c1OC,-12%,-11%,?,0%,30%
CCN(C(=O)c1cc2c(=O)oc3ccc(C)cc3c2s1)c1ccccc1F,13%,1%,2%[59 µM],3%,56%
O=[S+]([O-])(/C=C/c1nc(Nc2cc(F)cc(F)c2)c2ncn(CC(F)F)c2n1)c1ccccc1,-15%,/,/,/,/
COc1ccc(CCNC(=O)Cc2c(C)c3cc4c(C)coc4cc3oc2=O)cc1OC,?,2%,3%[59 µM],5%,34%
O=C(Nc1ccccc1F)c1ccc(-c2cccc([N+](=O)[O-])c2)o1,-15%,-20%,-10%,11%,17%
CCOc1ccc2nc(CN3CCN(Cc4ccccc4OCC)C(CCO)C3)ccc2c1 (stereo unspecified),-24%,-10%,?,-1%,55%
CC1CN(Cc2ccco2)C(=S)NC1=O (stereo unspecified),-18%,/,/,-27%,-16%
Cc1cc(Cl)ccc1NC(=O)CCC(=O)N/N=C/c1cc([N+](=O)[O-])ccc1O,1%,6%,-1%,-11%,28%
O=C(NCc1ccccn1)[C@@H]1CCCN1C(=O)[C@@H]1CCCN1,/,/,/,-8%,/
CCc1nc(N2CCN(C(=O)CCl)CC2)c2c3c(sc2n1)CC(C)CC3 (stereo unspecified),-29%,-25%,79µM*,-1%,17%
COC(=O)c1cc(NC(=O)c2nccnc2C(=O)O)cc(C(=O)OC)c1,56µM*,-39%,45µM*,1%,31%
O=C(O)c1ccc(/C=N\Nc2ccc(S(=O)(=O)N3CCOCC3)cc2[N+](=O)[O-])cc1,?,?,50µM*,1%,-1%
Cc1noc(Cn2c(=O)c3cc4c(cc3n(CC(=O)Nc3cccc(Cl)c3)c2=O)OCO4)n1,-11%,-3%,-33%[59 µM],-3%,16%
CCNS(=O)(=O)c1ccc(NC(=O)c2ccccc2SCCOC)cc1,7%,21%,16µM*,-2%,-24%
COc1cc(CNCc2ccc(SC)cc2)cc(OC)c1,1.4µM*,?,22µM*,2%,?
CSc1ccc(CNc2ccc(C)c(C)c2)cc1,40µM*,50µM*,89µM*,-6%,?
CNC(=O)OCc1cccc(COC(=O)NC)n1,-5%,?,45µM*!,1%,32%
CC(C)=NNc1nc2c(c(=O)[nH]c(=O)n2C)n1CCc1ccccc1,-33%,?,45µM*,-1%,?
COCCn1c(SCC(=O)N2CCCC2)nnc1C(C)C,-5%,-3%,-22%,2%,33%
O=[N+]([O-])c1ccc(N/N=C/c2sc(N3CCOCC3)nc2-c2ccccc2)c(S(=O)(=O)Nc2ccccc2Cl)c1,-32%,?,71µM*,-4%,-9%
C=C(C)CN(CC)C(=O)CSc1ccc(S(=O)(=O)N2CCN(C)CC2)cn1,-4%,9%,45µM*,-17%,38%
CC1CC(=O)N(CC(=O)Nc2ccc(OC(F)(F)F)cc2)c2ccccc2S1 (stereo unspecified),2%,4%,-3%[59 µM],1%,36%
